ANO1 activ = activates or potentiates the mouse TMEM16A chloride channel; Q8BHY3; HEK293 TMEM16A/YFP-H148Q/I152L, iodide quench fluorescence; stronger effect = lower value; B-score at 10 µM; 0.3% of 340,000 active;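 active means fluorescence-ratio B-score plate-corrected deviation score at least 3 library SD below zero, with starting fluorescence score within 5 deviations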;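 further: channel opened by trigger with iodide after compound preincubation; score built on the fluorescence ratio of max minus min over baseline; more negative score means more quench and so TMEM16A activation or potentiation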
NOD2-RIPK2 inh = inhibitors of human NOD2-RIPK2 interaction. O43353. CHO BLA complementation NOD2-RIPK2, CCF4 ratio. inhibition, % at 4.98 µM. 0.38% of 360,000 active. AID 624267; in the data active means inhibition above about 21%;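 further: 0% = vehicle only and 100% = reference blocker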
TMEM16A inh = blocks the mouse calcium-activated chloride channel TMEM16A; Q8BHY3; HEK293 TMEM16A/YFP iodide influx fluorescence, ionomycin; normalized B-score (activity score, 25-100; higher = stronger inhibition) at 10 µM; 1.2% of 310,000 active;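 active means ratio plate-corrected score three or more library SD toward inhibition, starting fluorescence score within five deviations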;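 further: score derived from kinetic fluorescence span divided by baseline fluorescence per well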
GRK2 aptamer HTS = human GRK2 inhibition via aptamer displacement; bead flow cytometry, FAM-aptamer displacement from GRK2; inhibition of aptamer binding, % at 10 µM; 0.59% of 330,000 active;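 active means inhibition of aptamer binding above 40%, roughly 3 SD of noise, on plates passing a quality check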;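 further: median bead fluorescence of bound FAM aptamer so fluorescent compounds give negative values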
TLR4-MyD88 BLA = inhibitors of human TLR4-MyD88 binding; O00206+Q99836; HeLa CL3-4 TLR4/MyD88 BLA complementation, FRET ratio; inhibition, % at 8.4 µM; 0.18% of 200,000 active; in the data active means inhibition above about 25%;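 further: 0% = vehicle and 100% = reference inhibitor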
TLR9-MyD88 inh = TLR9-MyD88 interaction inhibition; 0.21% of 340,000 active; CHO BLA complementation TLR9-MyD88, CCF4 FRET ratio; Q9NR96+Q99836; AID 504734; inhibition, % at 4.98 µM;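 active means inhibition above the mean over all tested compounds plus 3 SD, cut at about 21% in these data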;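 further: 0% = DMSO only wells and 100% = clavulanate BLA inhibitor control wells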
GRK2 CP1 = confirmation of human GRK2 inhibitors displacing RNA aptamer. shares compounds with GRK2 aptamer HTS. bead-bound GRK2, FAM-aptamer displacement, flow cytometry. aptamer displacement, % at 10 µM. 4% of 2,000 active;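 active means aptamer displacement above 40%, near three times the noise of non-fluorescent compounds, on plates passing quality checks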;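 further: negative values mostly reflect intrinsic compound fluorescence rather than true enhancement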
Aptamer quench = fluorescent aptamer quenching in GRK2 counter-screen dose response; AID 504521; Fluorescent RNA aptamer beads, flow cytometry; stronger effect = higher value; shares compounds with GRK2 aptamer HTS; fluorescence change (kMESF span), kMESF (concentration not given with the values); 110 tested, under 10 active;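 active means compounds whose bead fluorescence drops by more than 37 kMESF across the dose range, marking them as dye quenchers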
FAM quench CP1 = counter-screen for GRK2 aptamer inhibitors: fluorescent aptamer quenchers | shares compounds with GRK2 aptamer HTS | Carboxyfluorescein RNA aptamer on beads, flow cytometry quenching; stronger effect = lower value | fluorescence response (% of DMSO), % at 10 µM | 2,000 tested, under 10 active;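 active means compounds that quench the bead-bound fluorescent RNA probe, cutting fluorescence to under half of the solvent control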;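 further: counterscreen run without GRK2 so only probe quenching by compound is measured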
The depositor's hits bear a star; i = inactive; . = no result given. Most compounds without a hit are left out; they make up all but 2.2% or so of the library.

SMILES	ANO1 activ	NOD2-RIPK2 inh	TMEM16A inh	GRK2 aptamer HTS	TLR4-MyD88 BLA	TLR9-MyD88 inh	GRK2 CP1	FAM quench CP1	others
O=C(Nc1ccccc1N1CCCC1)c1ccccc1F	i	0	i	1	.	0	.	.
CCN(CC)S(=O)(=O)c1ccc(C(=O)OCC(=O)c2ccc3c(c2)NC(=O)CO3)cc1	i	-2	i	2	6	-5	.	.
COc1cccc(CNC(=O)c2ccc(C)c(S(=O)(=O)N3CCCCC3)c2)c1	i	-3	i	1	.	-4	.	.
Cc1ccccc1-c1nc(C#N)c(N2CCCCC2)o1	i	7	i	0	.	-7	.	.
C/C(=N\NC(=O)c1cccc(F)c1)c1ccc(NC(=O)Cc2ccccc2)cc1	i	-14	i	0	.	-3	.	.
COc1cccc(C(NC(C)=O)c2nc(-c3cccc(O)c3)cs2)c1 (stereo unspecified)	.	-5	.	.	.	.	.	.
COc1ccc(F)cc1C1=CC(=O)C[C@H](c2ccc3c(c2)OCO3)C1	i	9	.	41*	.	-7	19	98
COc1ccc(NC(=O)Oc2cc(C)ccc2C(C)C)cc1	i	-6	i	1	.	7	.	.
CC(=O)NCCN1C(=O)S/C(=C\c2cccs2)C1=O	i	6	i	79*	5	2	-2	101
COc1ccc(N2CCN(C(CNS(=O)(=O)c3ccccc3)c3ccccc3)CC2)cc1 (stereo unspecified)	i	-17	i	47*	.	-5	2	86	Aptamer quench=19
O=C(O)Cc1coc2ccc3ccccc3c12	i	-11	i	0	-10	1	.	.
Cc1cccc(C)c1NC(=O)C(c1ccnc2ccccc12)N1CCN(CCN(C)C)CC1 (stereo unspecified)	.	-10	.	.	.	.	.	.
O=C(Cc1ccccc1)N/N=C/c1cc(Br)cc(Br)c1O	i	4	i	3	.	-5	.	.
Cc1oc2c(c1C(=O)c1ccc(Cl)cc1)C(=O)C(=O)c1ccccc1-2	i	0	.	.	9	4	.	.
CC(=O)c1cccc(NC(=O)CN2C(=O)NC3(CCCCCCC3)C2=O)c1	i	-8	i	100*	-8	-1	-31	99
CCn1c(Cc2c(C)[nH]c3ccccc23)nnc1SCC(=O)NCc1ccccc1	i	4	i	2	-7	0	.	.
Cc1ccc(CCNC(=O)C(C)n2nc(C)c3c(C)n(-c4ccccc4)nc3c2=O)cc1 (stereo unspecified)	i	-8	i	1	.	-4	.	.
O=C(/C=C/c1ccc(O)c(O)c1)O[C@@H]1C[C@](O)(C(=O)O)C[C@@H](O)[C@H]1O	i	-17	i	16	.	-5	-3	100
CN(C)c1ccc2nc3ccc(=[N+](C)C)cc-3sc2c1	i	-9	i	57*	9	-7	32	59
CCc1ccc(S(=O)(=O)Nc2ccc(O)c3c(=O)cc(-c4ccccc4Cl)oc23)cc1	i	-13	i	4	.	-4	.	.
CC(C)c1cc(Cn2c3ccccc3c(=O)n2C(C)Cn2cc(-c3ccccc3)nn2)on1 (stereo unspecified)	.	-5	.	.	.	.	.	.
O=C(/C=C/c1ccc(O)c(O)c1)OC1C(O)CC(OC(=O)/C=C/c2ccc(O)c(O)c2)(C(=O)O)CC1O (stereo unspecified)	i	5	i	1	.	-4	.	.
Cc1cc(-c2ccc(Cl)cc2)n2nc(C)cc2n1	i	-2	i	45*	.	-3	-5	102
